Results on 37 compounds are retold here after PubChem BioAssay (NCI).

The panel holds about 83,000 compounds, 20% with a hit somewhere; the sample as a whole holds those more often.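 For each line, cells grew in 96-well plates with the test compound present at a single concentration for 48 hours.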 Calls of active or inactive are those of the source. Rule for the calls: active = growth percent below 10; inactive = the rest.

In this assay the test system is CAKI-1 renal. As to the kind of experiment: NCI-60 one-dose screen, 48 h (100 = growth as untreated, 0 = no growth, -100 = all killed). Conditions: 10 µM unless noted.
Take `COc1ccccc1Cn1cc2c(c1)-c1oncc1CC2`: the growth is 9.72% (active).

On to `NC(=O)c1c(Nc2ccccc2)nn2cc(-c3nc4ccccc4s3)c(N)nc12`, for which the growth was 86.2% (inactive).

As to `COc1cc(/C(=C2/O[C@@H]([C@H]3COC(C)(C)O3)[C@H]3OC(C)(C)O[C@@H]23)c2ccc3c(c2)OCO3)cc(OC)c1OC`, the growth is 68.6% (inactive).

`O=C(N/N=C/c1coc2ccccc2c1=O)c1cc2oc(-c3ccccc3)cc2[nH]1`: the growth was 95.3% (inactive).

Consider `CCCCCCCCCC[N+](C)(C)C`, for which the growth is 58.4% (inactive).

For `CCCCCCC(=O)C(C)C`, the growth was 91% (inactive).

For `CCCC(=O)NNc1[nH]c(-c2ccc(OC)cc2)cc1C(=O)OCC`, the growth was 91.1% (inactive).

Consider `O=C1c2cc([N+](=O)[O-])ccc2-c2cc(Cl)c(NC(=O)C(F)(F)F)cc21`, for which the growth was 97.2% (inactive).

For `N=C(c1ccccc1)N(Cc1ccccc1)Cc1ccccc1`, the growth is 89.8% (inactive).

Regarding `CSCc1ncc(-c2ccc(C(F)(F)F)cc2)c(NC2CCCCCC2)n1`, the growth is 25.1% [25 µM] (inactive).

On to `O=C(Nc1cccc(Cn2c(=O)[nH]c3ccc(Oc4ncccn4)cc3c2=O)c1)c1ccc(Cl)cc1`, for which the growth is 60.9% (inactive).

On to `CCCCCCCCCC[N+](C)(C)N`, for which the growth is 78.4% (inactive).

With `C=C(C)C(C(=O)OCC)(C(=O)OCC)C(C)C`, the growth is 105% (inactive).

In the case of `COC1=CC(c2ccc[nH]2)=N/C1=C\c1[nH]c(C)c(C(=O)CCCCC(=O)NC(C)(C)C)c1C`, the growth was 34.1% (inactive).

Take `COc1ccc(NC(=O)/C=C(C)/C=C/C=C(C)/C=C/C2=C(C)CCCC2(C)C)cc1`: the growth was 66.6% (inactive).

Take `CCCCCCCCc1ccc(OCCOCC[N+](C)(C)CC)cc1` (tested in a mixture with another compound): the growth is 98.8% (inactive).

`COc1cc2c(cc1OC)C(Cc1cc(OC)c(OC)cc1[N+](=O)[O-])=NCC2`: the growth is 87.9% (inactive).

Regarding `O=C1CCNC1`, the growth was 113% (inactive).

On to `COc1ccc(-c2nnc(SCC(=O)Nc3ccc(C(=O)/C=C/c4cc(OC)c(OC)c(OC)c4)cc3)n2-c2ccccc2)cc1OC`, for which the growth was 1.67% [100 µM] (active).

Take `O=S(=O)(O)c1ccc2c(c1)Sc1cc(S(=O)(=O)O)ccc1O2`: the growth is 105% (inactive).

`Cc1ccc(S(=O)(=O)Nc2cccc(Cn3c(=O)[nH]c4ccc(Oc5ncccn5)cc4c3=O)c2)cc1`: the growth is 92.9% (inactive).

Turning to `CCCCCCCCCCC(C[N+](C)(C)C/C=C/c1ccccc1)C(O)c1ccccc1` (configuration not stated), the growth was 87.5% (inactive).

For the compound `COc1ccc(/C=C2\CCCC3=C2N=C2SC=NN2C3c2ccc(OC)c(OC)c2)cc1OC` (configuration not stated), the growth is 32.5% (inactive).

With `COc1cc(CCNc2cnc3cc(N)cc(N)c3n2)cc(OC)c1`, the growth was 129% (inactive).

For `O=C(CCl)c1ccc2c(c1)CCCC2`, the growth was 74.9% (inactive).

With `Cc1ccc(C(=O)Nc2ccc(CN3CCN(C)CC3)c(C(F)(F)F)c2)cc1C#Cc1cnc(N)c2ccc(F)cc12`, the growth was -58% (active).

As for `Cc1ccc(C(=O)Nc2ccc(CN3CCN(C)CC3)c(C(F)(F)F)c2)cc1C#Cc1cncc2ncccc12`, the growth is 1.96% (active).

For the compound `O=C(Nc1ccc(-n2cc(-c3ccncc3)c(-c3ccc(Cl)c(O)c3)n2)cc1)c1cc(C(F)(F)F)cc(C(F)(F)F)c1`, the growth was 60.4% (inactive).

Regarding `CCCCCCCCCC(C)NC(=O)CCl` (configuration not stated), the growth was 93.4% (inactive).

For the compound `COc1ccc(C(=O)CN2C(=O)NC(c3ccccc3)(c3ccccc3)C2=O)cc1`, the growth was 93.6% (inactive).

Take `CCCCCCCCC(=O)Nc1ccc(O)cc1`: the growth was 93.9% (inactive).

As to `N#Cc1ccc(NC2c3ccccc3CC2O)cc1` (configuration not stated), the growth is 106% (inactive).

In the case of `N#CCCCCCCCCCCC#N`, the growth was 95.2% (inactive).

Consider `CCOC(=O)c1ccc2n1CCCc1cnc(NC(C)=O)nc1-2`, for which the growth was 92.1% (inactive).

Turning to `O=C(/C(Br)=C/c1ccccc1)c1ccccc1`, the growth was -28.4% (active).

In the case of `COc1ccc2c(N)ncc(C#Cc3cc(C(=O)Nc4ccc(CN5CCN(C)CC5)c(C(F)(F)F)c4)cnc3C)c2c1`, the growth was 39.9% (inactive).

For `CCCCCCCCCCCC(=O)OC(C)C(=O)Nc1ccccc1` (configuration not stated), the growth is 91.2% (inactive).
